Unmarked numbers belong to inactive results.

The assay in a line: CREB reporter modulators without forskolin, primary screen, cell-based, PC12, CRE-LacZ reporter, unstimulated (AID 1145). Conditions: no forskolin, luminescence, 4.5 h, higher = more signal, called active from +8 up or from −8 down.
In the case of `O=C1OCC=C[C@H]2OC34C=CCN(c5ccc(Cl)cc5)C(=O)[C@H]3N(CCCCCO)C(=O)[C@@H]4[C@@H]12` (some centres not stated), the z-score was 0.183.

Take `CC(C)(C)OC(=O)CC[C@]1(C(=O)NCCN2CCOCC2)N=C(c2ccc(OCCCO)cc2)O[C@H]1c1ccccc1N=[N+]=[N-]`: the z-score was 0.872.

On to `COC(=O)C1(Cc2ccccc2)C=C2C(=C(c3ccccc3)C(=O)C2C)CN1` (configuration not stated), for which the z-score was 1.15.

For `COc1cc(CO)cc(I)c1O[C@H]1C=C(C(=O)NCCO)C[C@@H](N(CC2CCCCC2)C(=O)c2ccc(C(F)(F)F)cc2)[C@@H]1O`, the z-score is 2.57.

Regarding `COc1ccc([Si](C)(C)[C@H]2[C@H](CCn3cc(CCO)nn3)O[C@@]3(C(=O)N(Cc4ccc(N5C(=O)c6cccc7cccc5c67)cc4)c4ccccc43)[C@@H]2C)cc1`, the z-score is 1.12.

As to `CC=CC(O)C1C=CC2C(=O)N(C)C(=O)C2N1Nc1ccc([N+](=O)[O-])cc1[N+](=O)[O-]` (configuration not stated), the z-score was -0.136.

`COCCCNC(=O)[C@]1(Cc2ccccc2N=[N+]=[N-])N=C(c2ccc(OCCCO)cc2)O[C@@H]1c1ccccc1N=[N+]=[N-]`: the z-score was 0.432.

As for `[N-]=[N+]=NCc1ccccc1C[C@@]1(C(N)=O)N=C(c2ccc(OCCCO)cc2)O[C@@H]1c1ccccc1CN=[N+]=[N-]`, the z-score is 0.0451.

Consider `O=C1NC(=O)C2C1C=CC(C(O)c1ccc3c(c1)OCO3)N2Nc1ccccn1` (configuration not stated), for which the z-score was 1.01.

Regarding `O=C1C[C@]2(c3ccc([N+](=O)[O-])cc3)C(=O)N(Cc3ccccc3)c3cc(CO)ccc3[C@H]2N1CC12CC3CC(CC(C3)C1)C2`, the z-score is -0.491.

Take `COc1cc2c(cc1OC)CN(C(=O)[C@H]1[C@@H]3C(=O)O[C@@H](c4ccccc4)[C@@H](c4ccccc4)N3[C@@H](c3ccc(OCCO)cc3)[C@]13C(=O)Nc1ccc(C#CCCO)cc13)CC2`: the z-score is -0.61.

On to `CC(C)NC(=O)[C@@]1(C)c2ccccc2C(=O)N(C(C)C)[C@H]1c1ccc(CO)cc1`, for which the z-score is 0.0924.

As for `C=CCC(OC(C)=O)[C@@H]1[C@@H](N(Cc2cc3ccccc3o2)C(=O)Cc2ccc(F)cc2)c2cc(OCCCO)ccc2N1C(=O)c1ccc2ccccc2n1` (some centres not stated), the z-score was 3.16.

Consider `O=C1O[C@@H](c2ccccc2)[C@@H](c2ccccc2)N2[C@@H](c3ccc(O)cc3)[C@]3(C(=O)Nc4ccc(C#CCCO)cc43)[C@@H](C(=O)Nc3nc4ccccc4s3)[C@H]12`, for which the z-score is -0.195.

As to `C=C(CCCC)/C(=C/C[C@@H](OC(C)=O)c1ccc(CO)o1)c1cc(C(=O)OC)ccc1OC`, the z-score was 3.68.

For the compound `O=C1OC[C@@H](c2ccccc2)N2CC(/C=C/c3ccccc3)=CC12` (some centres not stated), the z-score is 0.945.

As for `CCOC(=O)[C@H]1C/C=C/C[C@H](C(=O)OCC)C(=O)O[C@H]2[C@@H](OC)O[C@H](CO)[C@@H](OC(=O)CCc3ccccc3)[C@@H]2OC1=O`, the z-score was -0.475.

Turning to `[N-]=[N+]=Nc1ccccc1C[C@@]1(C(=O)O)N=C(c2ccc(OCCCO)cc2)O[C@@H]1c1ccccc1`, the z-score is -0.585.

In the case of `CC(C)(C)N1CC=CC23O[C@@H]4C=CCOC(=O)[C@@H]4[C@H]2C(=O)N(CCCO)[C@@H]3C1=O` (some centres not stated), the z-score is 0.321.

On to `COC1(C)CN(Cc2ccccc2Br)[C@H](/C=C/c2ccccc2)[C@H](Cc2ccccc2)O1` (some centres not stated), for which the z-score is 1.93.

Take `O=C(N1CCCCC1)[C@@]1(Cc2ccccc2)COC(c2ccc(OCCCO)cc2)=N1`: the z-score was -0.128.

Take `COC(=O)[C@@]1(Cc2ccc(F)cc2)[C@H]2c3cc(C(=O)N4CCCC4)n(CCc4c[nH]c5ccc(OC)cc45)c3C[C@H]2CN1C(=O)c1ccccc1`: the z-score is 0.0041.

`[N-]=[N+]=Nc1ccccc1[C@@H]1OC(c2ccc(OCCCO)cc2)=N[C@]1(CCS(=O)(=O)c1ccccc1)C(=O)NCCN1CCOCC1`: the z-score is 0.549.

Regarding `CN1C(=O)C2C=CC(C(O)c3c(F)cccc3Cl)N(Nc3ccccc3)C2C1=O` (configuration not stated), the z-score was 0.433.

Turning to `COC(=O)[C@@]1(Cc2ccccc2)[C@H]2c3cc(C(=O)N4CCCC4)[nH]c3C[C@H]2CN1C(=O)c1ccccc1`, the z-score is 0.779.

Regarding `NCCCCCCNC(=O)[C@H]1C[C@H]2C(=O)N[C@@H](Cc3ccccc3)C(=O)N2[C@H]1c1ccc(O)cc1`, the z-score is -1.48.

In the case of `C[N+](C)(C)CCCC[C@@H]1NC(=O)[C@@H]2C[C@H](C(=O)O)[C@H](c3ccc(O)cc3)N2C1=O`, the z-score was 0.0043.

(Values after PubChem BioAssay.)
